Assay results as given in paper PMC4336329 (PLoS ONE, 2015).
The whole screen tested about 310,000 compounds, of which about 14,000 (4.5%) showed an effect of 50% or more. The effect is printed as a negative number. What follows is part of a selection rich in strong results, with near analogues and random picks from the rest.

These molecules were tested against human ether-à-go-go-related gene (hERG) potassium channel (human, UniProt Q12809) (assay: primary screen, population patch clamp on CHO cells stably expressing hERG; higher = less effect of the substance).
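Further: peak tail current of the secondary pulse compared with the same well before compound.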

human ether-à-go-go-related gene (hERG) potassium channel, sequence (Q12809 whole entry, looked up): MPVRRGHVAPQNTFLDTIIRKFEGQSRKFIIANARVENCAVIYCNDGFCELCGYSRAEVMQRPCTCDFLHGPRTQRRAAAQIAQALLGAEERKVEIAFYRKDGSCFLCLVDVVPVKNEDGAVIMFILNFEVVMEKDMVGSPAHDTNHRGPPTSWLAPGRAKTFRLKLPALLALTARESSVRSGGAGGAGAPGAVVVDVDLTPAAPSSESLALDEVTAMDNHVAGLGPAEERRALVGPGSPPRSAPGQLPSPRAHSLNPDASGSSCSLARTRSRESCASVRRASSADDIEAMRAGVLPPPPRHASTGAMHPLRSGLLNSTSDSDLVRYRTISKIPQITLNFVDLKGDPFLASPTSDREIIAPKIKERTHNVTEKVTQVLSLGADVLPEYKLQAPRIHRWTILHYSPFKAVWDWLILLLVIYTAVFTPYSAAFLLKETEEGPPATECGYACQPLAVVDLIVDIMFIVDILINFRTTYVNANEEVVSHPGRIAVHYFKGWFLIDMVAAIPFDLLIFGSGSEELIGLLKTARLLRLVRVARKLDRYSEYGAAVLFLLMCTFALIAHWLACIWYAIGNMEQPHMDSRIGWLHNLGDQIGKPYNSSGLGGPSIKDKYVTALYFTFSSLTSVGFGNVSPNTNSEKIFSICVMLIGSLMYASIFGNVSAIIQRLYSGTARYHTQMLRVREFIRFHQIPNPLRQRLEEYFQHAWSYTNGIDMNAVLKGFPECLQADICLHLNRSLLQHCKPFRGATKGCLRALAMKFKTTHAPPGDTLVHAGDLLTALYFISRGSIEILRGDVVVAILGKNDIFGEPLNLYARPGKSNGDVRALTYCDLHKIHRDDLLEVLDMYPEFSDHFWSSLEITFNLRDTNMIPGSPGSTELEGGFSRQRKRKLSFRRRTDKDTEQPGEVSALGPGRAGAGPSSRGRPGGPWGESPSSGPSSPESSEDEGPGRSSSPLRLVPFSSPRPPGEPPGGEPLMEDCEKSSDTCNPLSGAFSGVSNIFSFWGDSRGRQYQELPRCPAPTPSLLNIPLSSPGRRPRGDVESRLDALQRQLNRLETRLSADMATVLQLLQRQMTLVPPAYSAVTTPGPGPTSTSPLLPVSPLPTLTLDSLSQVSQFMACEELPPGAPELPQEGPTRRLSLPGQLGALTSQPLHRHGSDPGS

| SMILES | hERG current change (%, negative = inhibition) at 10uM [%] |
| --- | --- |
| Cc1ccc(S(=O)(=O)n2cnc3cc([N+](=O)[O-])ccc32)cc1C | -19.9 |
| CCC(Cc1ccccc1)NC(=O)CN(C)S(=O)(=O)c1ccc2c(c1)c(=O)n(C)c(=O)n2C (stereo not shown) | -23.5 |
| CC(=O)N1N=C(c2ccc3nccnc3c2)CC1c1ccccc1 (stereo not shown) | -34.9 |
| CCNc1nc(NC(C)C)nc(Nn2cnnc2)n1 | 9.05 |
| Cc1ccc(CNC(=O)CCn2cc(-c3ccc(C)cc3)nc2-c2ccncc2)cc1 | -45.1 |
| Nc1ncc(Br)cc1S(=O)(=O)NCCC(=O)N1CCN(c2ncccn2)CC1 | -25.6 |
| CCCCC(CC)CNC(=O)c1cccs1 (stereo not shown) | 8.33 |
| NS(=O)(=O)c1ccc(CCNc2nc(CN3CCCCC3)nc3sc4c(c23)CCC4)cc1 | -72.9 |
| CCOC(=O)N1CCC(N2CCCC(CO)(Cc3cccc(OC)c3)C2)CC1 (stereo not shown) | -51.7 |
| CCOc1cc(N2CCOCC2)c(OCC)cc1NC(=O)CN1CCc2ccccc2C1 | 2.76 |
| Cc1cc(NC(=O)c2c(-c3ccccc3Cl)noc2C)no1 | 5.88 |
| CC(C)(C)OC(=O)CNC(=O)c1nc[nH]c1C(=O)N1CC[NH2+]CC1.[Cl-] | 4.07 |
| O=C(CSc1nnc2ccccn12)NCc1ccco1 | 22.3 |
| Cn1c(-c2ccc3c(c2)OCO3)cnc1NCc1ccccc1.O=C(O)C(=O)O | -60 |
| COCC1CCCN(Cc2cn(-c3ccccc3F)nc2-c2cc(C)sc2C)C1 (stereo not shown) | -39.4 |
| CCCN(Cc1cc2ccccc2[nH]c1=O)C(=O)c1cccc([N+](=O)[O-])c1 | -16.8 |
| CSCCC(=O)NC1CCCN(CCc2ccccc2)C1 (stereo not shown) | -38.2 |
| O=C(NCCc1ccc(F)cc1)c1ccc2c(=O)n3c(nc2c1)CCC3 | -45.7 |
| Cc1ccc(OCC(=O)NNC(=O)c2ccc(-n3cncn3)c([N+](=O)[O-])c2)cc1 | -2.51 |
| COc1cc(/C=N/Nc2ccc(Cl)c(C(=O)O)c2)ccc1OCC(=O)N1C(C)CCCC1C (stereo not shown) | 16.5 |
| COc1ccccc1N1CCN(C(=O)CSc2nc(N)cc(=O)[nH]2)CC1 | 6.2 |
| OCCC1CN(Cc2cccc(-c3ccco3)c2)CCN1Cc1ccsc1 (stereo not shown) | -71.6 |
| NC(=O)c1cc(S(=O)(=O)N2CCN(c3ccc([N+](=O)[O-])cc3)CC2)cs1 | -74.4 |

| SMILES | hERG current change (%, negative = inhibition) at 10uM [%] |
| --- | --- |
| COc1ccc(CCNC(=S)Nc2cc(C)ccc2C)cc1 | -15.9 |
| CCCC(=O)Nc1ccc(C(=O)NCc2ccccn2)cc1 | 14.2 |
| COc1ccc(C(=O)COC(=O)CN2C(=O)NC(C)(C)C2=O)cc1OC | -1.87 |
| Cc1ccc(S(=O)(=O)N2CCCC2)cc1C(=O)NCc1ccccn1 | 5.54 |
| COc1cc(OC)cc(C(=O)NCC(=O)OCC(=O)C(C)(C)C)c1 | 16.6 |
| CCC(C)N(C(=O)C(F)(F)F)C(C(=O)NC1CCCCC1)c1ccncc1 (stereo not shown) | 7.62 |
| O=C(COC(=O)CCc1ccc(S(=O)(=O)N2CCOCC2)cc1)NC1CCCCCC1 | -10.8 |
| CN1CCN(c2nc3c(c(=O)[nH]c(=O)n3C)n2Cc2cccc(Br)c2)CC1 | -53.5 |
| O=C(OCc1ccccc1)N1CCOCCN(C(=O)OCc2ccccc2)CCOCC1 | -64 |
| CCN(CC)CCCn1c2c(c(SCC(=O)Nc3ccc4c(c3)OCO4)nc1=O)CCC2 | -44.6 |
| CCCN1CCN(C(=O)c2oc3ccccc3c2NC(=O)C2CC2)CC1 | -42.6 |
| CCc1c(C)nc2cc(-c3cc(OC)cc(OC)c3)nn2c1N1CCN(CCN2CCOCC2)CC1 | -33.5 |
| COc1ccc(Nc2ccc(C(N)=O)cc2[N+](=O)[O-])cc1 | 7.18 |
| CC(Sc1ncn[nH]1)C(=O)Nc1ccc(Cl)cn1 (stereo not shown) | 2.06 |
| COc1ccccc1N(C)S(=O)(=O)c1ccc(C(=O)NC(C)c2ccccc2)cc1 (stereo not shown) | -43.7 |
| O=C(CSc1ncccc1-c1nc2ccccc2[nH]1)Nc1ccc2c(c1)OCCO2 | -30.8 |
| COc1cccc(NC(=O)C2CCCN(c3ncnc4c3nc3n4CCCCC3)C2)c1 (stereo not shown) | -67.4 |
| C/C(=N/Nc1nc(C)cc(C)n1)c1ccc(Br)cc1 | -14.9 |
| O=C(c1ccccc1F)N1CCN(c2ccc([N+](=O)[O-])c3ncccc23)CC1 | -68.1 |
| CCCOc1ccc(C2C(=O)N(C3CCCCCC3)CC(=O)N2Cc2ccco2)cc1OC (stereo not shown) | -36.7 |
| CC1CCCCN1C(=O)CSc1nnc(-c2ccco2)o1 (stereo not shown) | 2.08 |
| COc1ccc(S(=O)(=O)N2CCOCC2)cc1C(=O)NCc1ccccc1CN1CCCC1 | -20.6 |
| CCCN1CCN(CCCNC(=O)c2cc3c(=O)[nH]c4ccc(C)cc4c3s2)CC1 | -29.5 |
